The supplement of paper PMC6555819

Tests used:
Test in all cases: PBM binding z-score (relative to random genomic background probes); higher = stronger binding; sequences stand for … in GC…GCGATTGACAGCGTAGAATGAAGG
[1] = test system: FXR:RXRa (NR concentration 270 nM, RXRa partner concentration 90 nM)
How it was run: (§1)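 Each nuclear receptor dimer, without ligand, was incubated for 1 h on custom Agilent 4×180K protein-binding microarrays. Binding was detected with antibodies against each partner (one per run), and scanned fluorescence was regression-normalized. The binding z-scores are referenced to random human genomic background probes.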

[2] = test system: LXRa:RXRa (NR concentration 270 nM, RXRa partner concentration 90 nM)
How it was run: as §1

[3] = test system: LXRa homodimer (NR concentration 270 nM)
How it was run: as §1

[4] = test system: LXRb:RXRa (NR concentration 270 nM, RXRa partner concentration 90 nM)
How it was run: as §1

[5] = test system: LXRb homodimer (NR concentration 270 nM)
How it was run: as §1

[6] = test system: PPARa:RXRa (NR concentration 270 nM, RXRa partner concentration 90 nM)
How it was run: as §1

[7] = test system: PPARg:RXRa (NR concentration 180 nM, RXRa partner concentration 90 nM)
How it was run: as §1

[8] = test system: PPARg:RXRa 270nM:90nM, anti-RXR (NR concentration 270 nM, RXRa partner concentration 90 nM)
How it was run: as §1

[9] = test system: PPARg:RXRa 30nM:10nM, anti-RXR (NR concentration 30 nM, RXRa partner concentration 10 nM)
How it was run: as §1

[10] = test system: PPARg:RXRa 90nM:30nM, anti-RXR (NR concentration 90 nM, RXRa partner concentration 30 nM)
How it was run: as §1

Sequence | PBM binding z-score [1] | PBM binding z-score [2] | PBM binding z-score [3] | PBM binding z-score [4] | PBM binding z-score [5] | PBM binding z-score [6] | PBM binding z-score [7] | PBM binding z-score [8] | PBM binding z-score [9] | PBM binding z-score [10]
CGTCCAAGGTCAATGCTAGGTGAGTGAAAGCATT | 5.97 | 4.36 | 0.361 | 3.28 | 0.445 | 4.69 | 3.49 | 4 | 0.812 | 2.99
ATCTCAAGGTAACAAGTTCAGTGAAAGAGAGGAC | 1.2 | 1.29 | 0.665 | 0.971 | 0.9 | 1.4 | 0.619 | 1.08 | 0.731 | 1.03
CCTACTGGGCCAAGAAAGGTCATTGATTCAGTGA | 3.31 | 4.19 | 4.12 | 3.8 | -0.225 | 4.33 | 2.63 | 3.17 | 0.919 | 2.35
CCTACTGGGCCATCAGGTAATTGATATCAACGTT | -0.165 | -0.235 | -0.14 | -0.089 | -0.373 | 0.452 | 1.15 | 1.85 | 0.313 | 1.17
AATACAGGGTCATCGTAGTCCAGAGTACGCACAG | 7.48 | 6.18 | 2.88 | 4.83 | 1.9 | 6.32 | 7.13 | 6.38 | 2.86 | 4.99
ATCACTAGGTAAAAGTTCAGTGAATCCCGAGGAT | 0.841 | 1.47 | 1.23 | 0.945 | 0.59 | 4.85 | 8.25 | 8.67 | 7.65 | 9.23
CCTCGGAGTACAGAAGGTCAGAGCTGTCCGCTTT | 1.75 | 3.22 | 1.46 | 1.54 | -0.164 | 2.02 | -0.0233 | 0.921 | -0.606 | 0.4
CGTCAAAGTTTAACTAAGGTAACGTAAAGCACGC | 1.47 | 2.68 | 0.251 | 0.825 | 0.249 | 1.15 | 0.797 | 1.22 | 0.174 | 0.65
CCTTACGGGTCAACGTTATAGCACGGGTGGTACG | 4.79 | 3.47 | -0.0163 | 2.99 | -0.125 | 4.99 | 4.45 | 4.48 | 1.52 | 3.43
CGAACTAGGTCAGAAGAGGACAGTGAAGGATGAT | 1.71 | 1.24 | -0.161 | 0.331 | -0.576 | 3.14 | 5.79 | 4.62 | 2.29 | 4.02
CAAACTAGGTCACAGAGGTCATAGTCCGTGCGTA | 6.73 | 6.13 | 6.94 | 5.6 | 1.6 | 6.22 | 10 | 8 | 7.14 | 7.77
CCTAGCAGGCCAACCTGGGTCACTCAAGGCTTGA | 1.14 | 1.36 | -0.307 | 1.16 | -1.09 | 2.05 | 0.131 | 0.239 | -0.969 | -0.0466
TCGAGTAGGTTACCAATGGGTCATTCAGCTTTCT | 1.16 | 3.38 | 0.134 | 2.15 | -0.601 | 2.66 | 0.754 | 1.91 | 1.5 | 1.72
ATCGAAAGGTCGTGAGGTTAGTATACAGAAAGGC | 5.61 | 4.18 | 0.638 | 3.63 | 0.777 | 5.04 | 3.95 | 4.19 | 1.92 | 3.08
ACTATTAGTTAACTTAGGGCAACCGATACGACGC | 0.0468 | 1.21 | 0.294 | 0.256 | 0.392 | 0.281 | 1 | 0.361 | 0.616 | 0.282
GGAACGAGGGCAAAGTTGAGAGCATCTGTCGACG | 1.68 | 1.11 | -0.49 | 1.03 | -0.383 | 4.56 | 8.2 | 7.84 | 7.2 | 8.99
TCTTGAAGATCAAAGGTTAAGAAAGCCGAAGCCT | 1.84 | 2.29 | 0.0814 | 2.16 | -0.506 | 4.1 | 4.39 | 5.89 | 5.18 | 6.85
CGAACTAGGTCATCCAGGAAAGTGAATACATTGA | 4.43 | 2.64 | 0.469 | 2.15 | 0.453 | 5.01 | 7.91 | 6.29 | 4.25 | 5.91
ATCGAAAGGTCGAAGGGGAGTATACCCACCCGAA | 4.05 | 3.15 | 0.303 | 2.7 | 0.76 | 4.19 | 3.19 | 2.91 | 1.16 | 1.99
TCTTGTAGATCAACAGGAGGTTAGGAAAGATCGA | -0.355 | -0.0525 | -0.326 | 0.179 | -0.324 | 0.641 | -0.123 | 1.06 | 2.59 | 1.79
ATCTCTAGATAAGACTCAGTTCAGTGAAGAACGC | -0.0405 | -0.109 | 0.034 | -0.147 | 0.392 | -0.438 | 0.0934 | -0.337 | 0.0965 | 0.00622
AGAATGAAGTTATACGTAGATCAGGGAAGAAAGT | -0.499 | -0.297 | -0.439 | -0.59 | -0.391 | -0.311 | 0.842 | -0.228 | 0.0525 | -0.163
AGTGAAAGTTCACTAGGTAACGTAAGATTCAGCT | 4.44 | 5.02 | 3.08 | 2.88 | 0.454 | 4.5 | 6.12 | 6.07 | 3.52 | 5.3
CCTCGGAGGACAACAGGAGGTCAGAGCTGCCAGA | 1.12 | 2.26 | 1.95 | 1.36 | -0.474 | 1.99 | 0.527 | 0.477 | -0.553 | 0.529
TCTATTAGTTGTAGGGCAACCGACGAGTCCGTTT | 0.532 | 0.422 | 0.481 | 0.268 | 0.355 | 1.1 | 0.164 | 1.78 | 3.28 | 2.49

Sequence | PBM binding z-score [1] | PBM binding z-score [2] | PBM binding z-score [3] | PBM binding z-score [4] | PBM binding z-score [5] | PBM binding z-score [6] | PBM binding z-score [7] | PBM binding z-score [8] | PBM binding z-score [9] | PBM binding z-score [10]
CCTACTGGGCCAAAAAGGTCATTGACGCCGATAA | 3.87 | 4.62 | 2.87 | 4.33 | 0.108 | 4.61 | 3.21 | 4.25 | 1.8 | 3.54
AGAACGAGGGCAATGAGTTTATAGCACGGGTGGC | 0.163 | 0.317 | -0.472 | -0.145 | -0.322 | 1.25 | 1.55 | 0.876 | 0.119 | 0.36
ACTGGCAGGCCAAGGGTCACTCAAGATTAGTCCG | 2.36 | 2.55 | -0.0676 | 2.36 | -0.732 | 3.88 | 5.21 | 5.21 | 3.1 | 5.1
GCTTACGGGTCAACGGTTATAGCATGAATAGAAT | 5.44 | 3.55 | -0.033 | 3.68 | -0.198 | 5.55 | 6.07 | 5.8 | 3.19 | 5.2
AGAATGAGGTTAAGATAAGGGAAACAGAATACAT | 2.28 | 2.29 | 0.217 | 1.88 | 0.218 | 3.48 | 2.73 | 2.29 | 0.99 | 1.69
CTACCAAGGTGAACAAGATCGTTGATTACTATTC | 0.605 | 0.479 | -0.171 | 0.709 | -0.457 | 1.31 | 0.756 | 0.973 | 0.161 | 0.606
TCTAGTTGGTCACGTAGGTCACACACGACGGGTA | 2.06 | 1.85 | 1.01 | 2 | 0.514 | 2.78 | 2.17 | 3.05 | 3.43 | 3.35
ACTAGTTGGTCAGCTGACGTCACACACAATTCGG | 0.0857 | 0.103 | -0.224 | 0.522 | 0.287 | 0.229 | 0.969 | -0.246 | -0.0374 | -0.0611
TCTAGCAGGCCAGAGGGGCACTCAAGAGGTACGG | -0.239 | -0.393 | -0.689 | -0.334 | -0.644 | 0.22 | 0.662 | 1.41 | 1.64 | 1.51
CAAACTAGGTGAAAGGTCAAAGTCGAGCCAACCA | 6.87 | 6.26 | 4.36 | 6.08 | 2.26 | 7.39 | 14.1 | 11.5 | 15.3 | 14.2
ATCTCTAGGGAAAGATAGTTCAGTGAATGCAAAT | -0.0344 | 0.192 | 0.0693 | 0.157 | 0.479 | 0.0958 | 0.337 | 0.214 | 0.232 | 0.358
CAAACTATGTCAAGGTCAAAGTCGGTTTGTGCCA | 4.77 | 4.95 | 4.54 | 4.26 | 1.75 | 4.65 | 4.09 | 4.7 | 2.24 | 3.82
TCATACAGGTAATACAGGTGAAAGTCGGCATCTA | 0.813 | 1.42 | 0.615 | 1.31 | 0.285 | 1.88 | 0.982 | 2.34 | 3.85 | 3.1
GCAGTCAGGTGAAACGCAGGTAACTCAGGGTGGC | 0.205 | -0.0689 | -0.816 | -0.344 | -1.08 | 0.614 | 0.152 | 0.222 | -0.525 | 0.166
ACAGACAGGTGATGAAGGCAACTCAGGCTATCAT | -0.379 | -0.449 | -0.41 | -0.706 | -0.333 | -0.357 | 0.764 | -0.331 | -0.116 | -0.446
TTGCCTAGGTCATGGGCCAGTATACCACGCGAAC | 4.71 | 3.43 | 0.623 | 2.49 | -0.439 | 4.25 | 3.7 | 3.59 | 0.614 | 2.48
AATACAGGGTCACTAGGCCAGAGTCGGTACGAAT | 6.27 | 4.74 | 0.695 | 3.82 | 0.88 | 5.61 | 8.1 | 6.36 | 3.03 | 5.2
TTACCAAGGTGCAAGGTCGTTGATGCACGCCTTG | 0.786 | 1.16 | 0.129 | 0.668 | -0.474 | 2.06 | 2.28 | 3.87 | 1.91 | 3.42
CCTTACGGGTCACTGACAAGTTATAGCATTTGGA | 5.46 | 3.31 | 0.0997 | 3.2 | 0.134 | 4.9 | 4.26 | 4.4 | 1.41 | 3.45
ACTATTAGTTGACTGAGGGCAACCGATACGACGC | 0.492 | 0.678 | 0.199 | 0.459 | 0.656 | 0.506 | 0.804 | 0.0428 | 0.173 | 0.117
CCTGCTGGGCCAAAAAGGTCATTGATGCCGATAA | 3.7 | 4.03 | 2.82 | 4.04 | 0.015 | 4.34 | 1.24 | 2.72 | 0.205 | 1.65
AGAACGAGGTTAAGATCAGGGAAACAGAATACAT | 2.1 | 2.05 | 0.0843 | 2.09 | 0.134 | 3.4 | 1.98 | 1.92 | 0.64 | 1.61
CAAACTCGGTCAAAGGTCAAAGTCGAGCCAACCA | 7.73 | 6.98 | 6.36 | 6.72 | 3.13 | 7.67 | 12.9 | 10.9 | 11.8 | 12.5
CGTCCAAGGTCAAACGTCAGTGAAGAGATGACGG | 7.81 | 5.85 | 1.39 | 4.54 | 1.77 | 6.06 | 5.95 | 6.15 | 3.64 | 5.2
